Source: the supplement of paper PMC11732987, “Enantioselective OTUD7B fragment discovery through chemoproteomics screening and high-throughput optimisation” (Communications Chemistry, 2025)

Experiments:
Experiment in all cases: log2 ratio of Biotin-Ahx-Ub-VS probe labelling (fragment/DMSO); higher = less target engagement (more negative = stronger competition), active = hit call of the paper (q ≤ 0.05, log2 ratio ≤ -1)
Conditions in all cases: compound concentration: 200 uM; treatment time: 3 h
[1] = target: T1, USP19 (UniProt O94966)
T1 sequence (whole entry): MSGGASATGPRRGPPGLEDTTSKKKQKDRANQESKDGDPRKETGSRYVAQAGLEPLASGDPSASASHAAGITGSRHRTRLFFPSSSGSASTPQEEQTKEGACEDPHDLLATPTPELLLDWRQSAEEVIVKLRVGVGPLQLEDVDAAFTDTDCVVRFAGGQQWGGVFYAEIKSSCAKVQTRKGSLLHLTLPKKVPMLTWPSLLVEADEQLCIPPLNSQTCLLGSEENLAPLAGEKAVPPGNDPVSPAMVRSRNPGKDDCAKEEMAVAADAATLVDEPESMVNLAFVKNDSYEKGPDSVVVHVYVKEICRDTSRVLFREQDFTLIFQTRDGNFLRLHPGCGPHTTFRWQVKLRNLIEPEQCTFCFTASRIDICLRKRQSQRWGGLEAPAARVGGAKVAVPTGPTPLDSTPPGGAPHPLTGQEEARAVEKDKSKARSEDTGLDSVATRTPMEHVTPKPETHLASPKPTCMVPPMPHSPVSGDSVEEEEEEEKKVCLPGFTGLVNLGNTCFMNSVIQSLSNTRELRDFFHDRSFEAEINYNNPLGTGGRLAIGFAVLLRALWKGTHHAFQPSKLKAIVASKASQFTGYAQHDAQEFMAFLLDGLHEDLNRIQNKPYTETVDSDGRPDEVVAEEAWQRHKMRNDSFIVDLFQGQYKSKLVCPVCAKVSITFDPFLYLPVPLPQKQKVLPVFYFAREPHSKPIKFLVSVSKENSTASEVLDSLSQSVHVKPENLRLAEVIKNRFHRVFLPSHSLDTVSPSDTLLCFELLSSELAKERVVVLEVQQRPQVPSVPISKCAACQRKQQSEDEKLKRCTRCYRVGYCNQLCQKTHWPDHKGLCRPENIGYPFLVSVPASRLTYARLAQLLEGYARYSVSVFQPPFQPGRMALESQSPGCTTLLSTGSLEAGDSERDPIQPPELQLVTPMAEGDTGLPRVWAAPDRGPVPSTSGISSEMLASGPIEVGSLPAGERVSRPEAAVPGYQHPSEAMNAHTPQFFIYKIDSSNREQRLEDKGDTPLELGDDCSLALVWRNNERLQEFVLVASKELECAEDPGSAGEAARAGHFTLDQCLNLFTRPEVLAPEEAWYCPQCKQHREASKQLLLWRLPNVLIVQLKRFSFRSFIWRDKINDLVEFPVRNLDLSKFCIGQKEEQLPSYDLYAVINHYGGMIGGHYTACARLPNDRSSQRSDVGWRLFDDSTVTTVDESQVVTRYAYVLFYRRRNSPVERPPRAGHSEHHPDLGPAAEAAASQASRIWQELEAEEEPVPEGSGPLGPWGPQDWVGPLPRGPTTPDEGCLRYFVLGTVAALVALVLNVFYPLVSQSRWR
Method in brief: (§1)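 HEK293T lysate (495 µg per sample, in Tris/CHAPS/IGEPAL buffer with protease inhibitors) was treated in triplicate with fragment at 200 µM or with DMSO for 3 h. It was then treated with Biotin-Ahx-Ub-VS (0.5 µM final) for 1 h. Labelled DUBs were NeutrAvidin-enriched, digested with LysC and trypsin, and run by diaPASEF LC-MS/MS. Spectronaut label-free quantities were global-median-normalised. Values are average log2 ratios fragment/DMSO by unpaired t-test, using proteins with ≥2 unique peptides.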

[2] = target: USP24 (UniProt Q9UPU5)
Method in brief: as §1

[3] = target: T2, USP25 (UniProt Q9UHP3)
T2 sequence (whole entry): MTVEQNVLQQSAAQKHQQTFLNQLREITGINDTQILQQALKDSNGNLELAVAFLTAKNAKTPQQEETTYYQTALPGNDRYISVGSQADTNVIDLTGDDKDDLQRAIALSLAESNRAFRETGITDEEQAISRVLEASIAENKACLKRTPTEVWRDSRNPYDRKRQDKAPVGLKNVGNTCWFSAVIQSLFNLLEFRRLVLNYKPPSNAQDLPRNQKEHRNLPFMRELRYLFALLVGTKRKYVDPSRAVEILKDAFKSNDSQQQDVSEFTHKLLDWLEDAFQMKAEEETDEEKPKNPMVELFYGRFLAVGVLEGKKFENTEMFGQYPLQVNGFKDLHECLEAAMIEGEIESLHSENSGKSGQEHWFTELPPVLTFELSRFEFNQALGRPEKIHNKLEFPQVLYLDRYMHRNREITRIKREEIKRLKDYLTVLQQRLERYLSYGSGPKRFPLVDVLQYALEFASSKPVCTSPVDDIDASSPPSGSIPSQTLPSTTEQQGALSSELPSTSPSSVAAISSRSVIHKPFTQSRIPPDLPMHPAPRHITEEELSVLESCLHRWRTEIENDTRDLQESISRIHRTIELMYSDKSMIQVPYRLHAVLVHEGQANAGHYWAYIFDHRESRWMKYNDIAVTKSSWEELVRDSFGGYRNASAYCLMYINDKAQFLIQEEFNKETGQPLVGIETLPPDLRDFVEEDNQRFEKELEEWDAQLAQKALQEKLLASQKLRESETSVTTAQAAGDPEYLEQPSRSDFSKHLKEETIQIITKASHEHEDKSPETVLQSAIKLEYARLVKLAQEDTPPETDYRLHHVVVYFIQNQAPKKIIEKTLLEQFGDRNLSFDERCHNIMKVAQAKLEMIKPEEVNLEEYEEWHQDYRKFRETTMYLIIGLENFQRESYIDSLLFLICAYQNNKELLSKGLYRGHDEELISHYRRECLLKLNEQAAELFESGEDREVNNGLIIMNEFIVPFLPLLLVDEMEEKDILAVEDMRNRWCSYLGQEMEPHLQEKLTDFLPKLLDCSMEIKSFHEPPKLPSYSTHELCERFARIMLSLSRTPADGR
Method in brief: as §1

[4] = target: T3, USP28 (UniProt Q96RU2)
T3 sequence (whole entry): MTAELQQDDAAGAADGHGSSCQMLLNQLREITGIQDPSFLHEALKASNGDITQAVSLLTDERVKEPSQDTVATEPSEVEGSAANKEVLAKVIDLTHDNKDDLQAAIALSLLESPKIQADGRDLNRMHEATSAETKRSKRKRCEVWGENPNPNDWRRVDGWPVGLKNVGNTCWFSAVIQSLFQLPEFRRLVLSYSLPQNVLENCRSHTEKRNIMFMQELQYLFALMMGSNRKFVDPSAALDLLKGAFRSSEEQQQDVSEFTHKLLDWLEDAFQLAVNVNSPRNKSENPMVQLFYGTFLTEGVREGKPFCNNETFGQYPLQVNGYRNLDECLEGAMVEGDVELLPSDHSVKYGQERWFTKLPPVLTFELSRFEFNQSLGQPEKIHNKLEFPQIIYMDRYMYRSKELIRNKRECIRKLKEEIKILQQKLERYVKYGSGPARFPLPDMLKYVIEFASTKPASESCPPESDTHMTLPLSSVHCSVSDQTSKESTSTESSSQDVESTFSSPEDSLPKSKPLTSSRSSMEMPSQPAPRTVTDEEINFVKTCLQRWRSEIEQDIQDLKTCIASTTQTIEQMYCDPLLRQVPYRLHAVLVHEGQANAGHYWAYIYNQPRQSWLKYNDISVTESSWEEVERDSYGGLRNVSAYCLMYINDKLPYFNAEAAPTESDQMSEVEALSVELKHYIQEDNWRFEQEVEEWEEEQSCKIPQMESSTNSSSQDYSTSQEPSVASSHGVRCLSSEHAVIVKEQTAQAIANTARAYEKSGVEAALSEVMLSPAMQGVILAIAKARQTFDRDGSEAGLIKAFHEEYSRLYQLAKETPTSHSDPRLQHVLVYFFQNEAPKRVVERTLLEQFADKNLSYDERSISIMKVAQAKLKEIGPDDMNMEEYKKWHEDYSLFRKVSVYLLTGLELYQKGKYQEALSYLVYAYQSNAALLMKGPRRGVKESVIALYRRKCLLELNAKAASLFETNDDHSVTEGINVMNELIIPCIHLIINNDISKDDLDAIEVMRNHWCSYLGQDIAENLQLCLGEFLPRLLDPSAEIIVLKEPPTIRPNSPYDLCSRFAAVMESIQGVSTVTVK
Method in brief: as §1

Measured: log2 ratio of Biotin-Ahx-Ub-VS probe labelling

USP24, sequence (Q9UPU5 whole entry): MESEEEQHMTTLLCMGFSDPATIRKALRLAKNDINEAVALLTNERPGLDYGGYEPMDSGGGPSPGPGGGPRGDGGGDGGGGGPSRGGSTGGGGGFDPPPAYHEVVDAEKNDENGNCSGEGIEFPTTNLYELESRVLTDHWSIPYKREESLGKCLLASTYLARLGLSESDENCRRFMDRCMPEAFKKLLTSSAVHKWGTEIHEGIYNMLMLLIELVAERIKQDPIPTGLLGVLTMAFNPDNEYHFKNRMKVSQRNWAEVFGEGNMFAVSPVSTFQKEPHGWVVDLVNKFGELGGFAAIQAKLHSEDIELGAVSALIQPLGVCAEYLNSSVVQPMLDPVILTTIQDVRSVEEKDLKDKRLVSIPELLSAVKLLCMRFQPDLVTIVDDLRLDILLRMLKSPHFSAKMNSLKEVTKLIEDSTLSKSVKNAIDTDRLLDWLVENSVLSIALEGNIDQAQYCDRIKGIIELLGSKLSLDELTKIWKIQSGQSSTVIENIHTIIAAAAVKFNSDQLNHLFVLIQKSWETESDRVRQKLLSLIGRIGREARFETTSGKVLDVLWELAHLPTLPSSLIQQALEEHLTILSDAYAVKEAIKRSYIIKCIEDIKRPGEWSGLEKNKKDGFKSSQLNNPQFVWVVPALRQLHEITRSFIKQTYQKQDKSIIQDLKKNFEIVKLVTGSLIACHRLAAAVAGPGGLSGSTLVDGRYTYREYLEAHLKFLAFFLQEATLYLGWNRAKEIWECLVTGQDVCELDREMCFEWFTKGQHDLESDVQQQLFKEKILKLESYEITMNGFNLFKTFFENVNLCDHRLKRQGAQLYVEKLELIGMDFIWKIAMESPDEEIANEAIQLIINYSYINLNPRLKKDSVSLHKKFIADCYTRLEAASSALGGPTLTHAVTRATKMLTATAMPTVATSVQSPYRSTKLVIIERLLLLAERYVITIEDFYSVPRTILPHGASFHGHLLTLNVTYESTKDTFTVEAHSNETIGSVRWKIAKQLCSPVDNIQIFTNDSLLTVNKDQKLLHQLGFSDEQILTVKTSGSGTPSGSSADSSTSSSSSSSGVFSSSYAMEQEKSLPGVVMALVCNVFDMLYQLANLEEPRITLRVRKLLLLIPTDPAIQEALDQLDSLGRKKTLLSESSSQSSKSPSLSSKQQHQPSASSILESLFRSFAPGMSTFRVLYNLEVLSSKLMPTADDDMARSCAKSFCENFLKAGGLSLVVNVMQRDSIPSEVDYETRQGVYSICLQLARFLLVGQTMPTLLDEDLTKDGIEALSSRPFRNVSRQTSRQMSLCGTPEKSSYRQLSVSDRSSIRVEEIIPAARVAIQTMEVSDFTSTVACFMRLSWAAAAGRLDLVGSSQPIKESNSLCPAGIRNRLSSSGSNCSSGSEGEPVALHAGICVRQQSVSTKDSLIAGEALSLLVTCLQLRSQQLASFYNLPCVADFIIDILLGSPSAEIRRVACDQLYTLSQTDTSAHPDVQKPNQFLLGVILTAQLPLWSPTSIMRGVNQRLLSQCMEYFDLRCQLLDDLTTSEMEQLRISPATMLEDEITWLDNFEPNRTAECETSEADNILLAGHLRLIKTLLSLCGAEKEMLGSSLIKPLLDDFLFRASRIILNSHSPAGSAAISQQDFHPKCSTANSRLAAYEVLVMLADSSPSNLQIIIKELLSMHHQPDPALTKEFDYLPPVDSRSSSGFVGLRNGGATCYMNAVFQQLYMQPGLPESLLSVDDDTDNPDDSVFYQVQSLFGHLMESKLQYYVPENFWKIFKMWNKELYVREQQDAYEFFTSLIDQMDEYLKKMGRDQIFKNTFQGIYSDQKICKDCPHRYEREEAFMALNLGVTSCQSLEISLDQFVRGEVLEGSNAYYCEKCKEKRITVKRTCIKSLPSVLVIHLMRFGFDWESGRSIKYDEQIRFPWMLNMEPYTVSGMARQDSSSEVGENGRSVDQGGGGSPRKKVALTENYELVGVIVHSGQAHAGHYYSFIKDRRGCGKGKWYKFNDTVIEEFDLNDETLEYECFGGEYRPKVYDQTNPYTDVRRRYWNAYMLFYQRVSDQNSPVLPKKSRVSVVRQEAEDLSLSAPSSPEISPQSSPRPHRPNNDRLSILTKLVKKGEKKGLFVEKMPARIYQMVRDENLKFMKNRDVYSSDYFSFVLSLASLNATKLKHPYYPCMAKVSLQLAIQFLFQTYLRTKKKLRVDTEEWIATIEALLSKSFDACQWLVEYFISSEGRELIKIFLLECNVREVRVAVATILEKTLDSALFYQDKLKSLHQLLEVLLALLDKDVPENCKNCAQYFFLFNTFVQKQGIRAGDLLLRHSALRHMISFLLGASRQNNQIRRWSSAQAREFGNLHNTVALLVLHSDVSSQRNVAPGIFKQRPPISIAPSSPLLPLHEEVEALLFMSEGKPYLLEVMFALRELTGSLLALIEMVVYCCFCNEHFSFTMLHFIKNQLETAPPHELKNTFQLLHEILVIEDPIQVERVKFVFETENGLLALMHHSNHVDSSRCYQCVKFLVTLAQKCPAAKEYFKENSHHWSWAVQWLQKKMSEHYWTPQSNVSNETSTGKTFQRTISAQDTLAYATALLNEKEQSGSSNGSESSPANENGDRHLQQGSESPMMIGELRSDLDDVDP

O=C(CCl)N1CCC2(CCC(O)CC2)CC1
inactive: [1] 0.0572 | [2] -0.133 | [3] -0.0651 | [4] -0.372
